Results on 16 compounds are retold here after PubChem BioAssay (Tox21).

Each structure is given as a SMILES string. Values joined by “and” are separate entries in the source; they are usually repeats but may differ in a detail not shown here. Equal entries are not always repeated. Records with an inconclusive call do not appear. More than one record can exist for a structure, and the calls need not agree. Active and inactive are the calls of the source. The call rests on the fitted dose curve; in most records, active means well fitted curve in the direction sought with a large enough effect in the repeat runs; inconclusive means weak or mixed curves; inactive means no such curve, though single readings can be large; an effect the other way counts as inactive or inconclusive. Starred links: 1 amine or outer side, 2 acyl side, 3 side chain; linkers in the order of their positions; H or OH if unused. Positions of bridges follow the written chain, without caps; N, C: chain ends. Non-standard residues stand in square brackets, D forms with d. Residues, ends and D or L forms follow the SMILES beside them. Chains are numbered I, II in the order given. Actinocin(9to1) = Cc1c2oc3c(C)ccc(C(=O)[*:1])c3nc-2c(C(=O)[*:2])c(N)c1=O; NMeV = CN[C@H](C(=O)O)C(C)C; Sar = CNCC(=O)O

A short description of test [1]: qHTS RealTime-Glo MT Cell Viability Assay in HEK293 cells - 40 hour (AID 1224874). Further: nearly all actives have a fitted effect of over 50% in size. Further: potency means the concentration at half of the fitted maximal effect. To be noted: RealTime-Glo luminescence; max response: stronger effect = lower value. An outline of the steps: (§1)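 Nonlytic bioluminescent viability monitoring. HEK293 at 600 cells/well with reagent; 5 h settle; compound transfer by pintool; plates held at 37 C and read at set time points.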
Test [2] is described as follows: A CellTox Green Cytotoxicity Assay to monitor cytotoxicity in HEK293 cells - 24 hour (AID 1224875). Further: nearly all actives have a fitted effect of over 45% in size. Further: potency means the concentration at half of the fitted maximal effect. In short, it runs like this:
(§2)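 Cytotoxicity was tracked continuously in HEK293 cells by a DNA-binding dye excluded from viable cells. Compounds were transferred in DMSO 5 h after seeding; fluorescence was recorded at intervals up to 40 h.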

Test [3] is described as follows: qHTS RealTime-Glo MT Cell Viability Assay in HepG2 cells - 32 hour (AID 1224877). Further: nearly all actives have a fitted effect of over 55% in size. Further: potency means the concentration at half of the fitted maximal effect. In short, it runs like this: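 qHTS, HepG2, 600 cells/well, RealTime-Glo (NanoLuc + prosubstrate) added with cells; 5 h preincubation; DMSO compound addition; 37 C; luminescence at 0/8/16/24/32/40 h.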
A short description of test [4]: A CellTox Green Cytotoxicity Assay to monitor cytotoxicity in HepG2 cells - 24 hour (AID 1224878). Further: nearly all actives have a fitted effect of over 45% in size. Further: potency means the concentration at half of the fitted maximal effect. In short, it runs like this: (§3)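 Real-time, homogeneous cytotoxicity readout: dead-cell DNA staining by CellTox Green in HepG2 monolayers, fluorescence measured at timed intervals up to 40 h of continuous compound exposure.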
A short description of test [5]: A CellTox Green Cytotoxicity Assay to monitor cytotoxicity in HepG2 cells - 40 hour (AID 1224879). Further: nearly all actives have a fitted effect of over 40% in size. Further: potency means the concentration at half of the fitted maximal effect. An outline of the steps:
as §3

Test [6] can be described thus: qHTS RealTime-Glo MT Cell Viability Assay in HEK293 cells - 0 hour (AID 1224880). Further: nearly all actives have a fitted effect of over 45% in size. Further: potency means the concentration at half of the fitted maximal effect. An outline of the steps: as §1
Test [7] can be described thus: A CellTox Green Cytotoxicity Assay to monitor cytotoxicity in HEK293 cells - 32 hour (AID 1224881). Further: nearly all actives have a fitted effect of over 40% in size. Further: potency means the concentration at half of the fitted maximal effect. In short, it runs like this: as §2
A short description of test [8]: A CellTox Green Cytotoxicity Assay to monitor cytotoxicity in HepG2 cells - 0 hour (AID 1224882). Further: nearly all actives have a fitted effect of over 35% in size. An outline of the steps:
as §3

The nature of test [9]: A CellTox Green Cytotoxicity Assay to monitor cytotoxicity in HepG2 cells - 16 hour (AID 1224876). Further: nearly all actives have a fitted effect of over 45% in size. Further: potency means the concentration at half of the fitted maximal effect. An outline of the steps:
as §3
On the % scale 0 is the no-effect control and ±100 the full control effect.

With `CCCC(=O)c1ccccc1`, in test [1], the max response was 2.03% (inactive). For the same compound, the Potency entry in test [2], in test [3], in [4], in [5], in [6] and in test [7] was “inactive” throughout. In addition, in test [8], the Potency result is “inactive”.
For the compound `Cc1cc(C2(c3cc(C)c(O)cc3C)OS(=O)(=O)c3ccccc32)c(C)cc1O`, the max response in test [1] is -21.7% (inactive) and -18.4% (inactive). Moreover, the Potency result in test [2], in [9], in test [4], in [5], in test [7] and in test [8] was “inactive” each time. Besides, the Potency in test [6] is 27.5 µM (active) and 24.5 µM (active).
`CC(C(O)c1ccc(O)cc1)N1CCC(Cc2ccccc2)CC1` (configuration not stated): in [1], the max response was -13.3% (inactive). Besides, the Potency entry in test [2], in test [3], in test [4], in test [5], in test [6] and in test [7] was “inactive” in each case. The Potency result in test [8] was “inactive”.
For the compound `Oc1c(Cl)cc(Cl)cc1Sc1cc(Cl)cc(Cl)c1O`, the Potency was 17.4 µM (active) and 22.2 µM (active) and 13.8 µM (active) in [1]; 44.4 µM (active) and 43.6 µM (active) and inactive in [9]; 39.5 µM (active) and 43.6 µM (active) and inactive in [4]; 49.1 µM (active) and 43.6 µM (active) and inactive in test [7]. The Potency result in test [3] and in [6] was “inactive” in each case.
Take `C=CC(=O)OCCCCCCOC(=O)C=C`: the Potency in test [1] is 49.6 µM (active) and 43.6 µM (active); in test [3] it was “inactive and 49 µM (active)”; in test [5], “inactive and 54.9 µM (active)”. The Potency result in [9], in test [4] and in [6] was “inactive” throughout.
For `Cc1c2oc3c(C)ccc(C(=O)N[C@@H]4C(=O)N[C@H](C(C)C)C(=O)N5CCC[C@H]5C(=O)N(C)CC(=O)N(C)[C@@H](C(C)C)C(=O)O[C@@H]4C)c3nc-2c(C(=O)N[C@@H]2C(=O)N[C@H](C(C)C)C(=O)N3CCC[C@H]3C(=O)N(C)CC(=O)N(C)[C@@H](C(C)C)C(=O)O[C@@H]2C)c(N)c1=O` (I: T[dV]P[Sar][NMeV] / II: T[dV]P[Sar][NMeV]; ester I:1-I:C, II:1-II:C; linker I:N-II:N via Actinocin(9to1)), the Potency in test [1] is 8.5 nM (active) and 16.9 nM (active). Also, the Potency entry in test [2], in test [9], in [4], in [6], in test [7] and in [8] was “inactive” each time.
On to `CCCCCC(=O)O[C@]1(C(C)=O)CC[C@H]2[C@@H]3CCC4=CC(=O)CC[C@]4(C)[C@H]3CC[C@@]21C`, for which the Potency in test [1] was 24.4 µM (active). In addition, the Potency entry in [2], in [3], in test [4], in test [5], in test [6] and in test [7] was “inactive” in each case. For the same compound, the Potency entry in [8] was “inactive”.
On to `CC(C)(C)NC(=O)[C@@H]1CN(Cc2cccnc2)CCN1C[C@@H](O)C[C@@H](Cc1ccccc1)C(=O)N[C@H]1c2ccccc2C[C@H]1O`, for which the max response in test [1] is 0.0575% (inactive) and 0.362% (inactive). Besides, the Potency entry in test [2], in test [3], in test [4], in test [5], in [6] and in test [7] was “inactive” throughout. The Potency result in test [8] is “inactive”.
As for `CC(C)CCCCCCc1ccc(O)cc1`, the Potency in test [1] is 1.25 µM (active); in test [2] it was 28 µM (active) and 38.9 µM (active); in test [9], 44.4 µM (active) and 27.5 µM (active); in test [3] it was 19.8 µM (active) and inactive; in test [4] it was 22.3 µM (active) and 38.9 µM (active); in test [5], 14 µM (active) and 43.6 µM (active). The Potency in test [7] was 22.3 µM (active) and 38.9 µM (active). The Potency result in test [6] and in test [8] was “inactive” throughout.
For `CCC(C)(C)C(=O)O[C@H]1C[C@@H](C)C=C2C=C[C@H](C)[C@H](CC[C@@H]3C[C@@H](O)CC(=O)O3)[C@H]21`, the Potency result in [2] and in test [7] was “inactive” each time. For the same compound, in test [5], the Potency is 24.5 µM (active) and 9.52 µM (active).
Take `Cc1ccc(S(=O)(=O)Oc2ccc(N=Nc3ccc(-c4ccc(N=Nc5c(O)ccc6cc(S(=O)(=O)O)cc(S(=O)(=O)O)c56)c(C)c4)cc3C)cc2)cc1`: the max response in test [1] is -0.0985% (inactive). The Potency entry in test [2], in test [9], in test [4], in test [5], in test [7] and in test [8] was “inactive” in each case.
Consider `CNCCC(Oc1ccc(C(F)(F)F)cc1)c1ccccc1` (configuration not stated), for which the Potency in [5] was 48.4 µM (active) and 15.1 µM (active).
With `O=C(O[C@@H]1Cc2c(O)cc(O)cc2O[C@@H]1c1cc(O)c(O)c(O)c1)c1cc(O)c(O)c(O)c1`, the Potency in [1] was 7.48 µM (active). Also, the Potency result in test [2], in test [4], in [5], in test [6], in test [7] and in [8] was “inactive” throughout.
`NCCCCCC(=O)O`: the max response in test [1] is -0.0726% (inactive). The Potency result in [2], in [9], in test [3], in test [4], in [5] and in test [6] was “inactive” in each case. Moreover, the Potency entry in test [7] and in test [8] was “inactive” throughout.
As for `Nc1nc2ccccc2[nH]1`, the max response in test [1] was 0.0562% (inactive) and 7.05% (inactive). The Potency result in test [2], in test [3], in test [4], in test [6], in test [7] and in test [8] was “inactive” each time. Also, the Potency entry in test [5] was “inactive and 216 nM (active)”.
Regarding `CC(C)CCOCc1ccccc1`, the max response in [1] was 2.97% (inactive). Also, the Potency entry in test [2], in test [9], in test [3], in [4], in test [5] and in test [6] was “inactive” throughout. Besides, the Potency entry in [7] and in test [8] was “inactive” throughout.
